Reference: PubChem BioAssay AID743330 (NMMLSC, 2014)
Calls of active or inactive are those of the source. How the calls were made is not given here.

Test system: Ras
Assay: fluorescent GTP concentration effect on GTPase potency – biochemical, four GTPases, bead flow cytometry, mechanism study, profiling panel (AID 743330)
Details: bead-based flow cytometry, fluorescent GTP binding to GTPases

Q: `CCC1(C)Cc2c(sc(NC(=S)NC(=O)c3ccccc3)c2C(=O)O)CO1` (configuration not stated) was tested. Which EC50 did it give?
A: Its EC50 is 5 nM (active).

Q: Which EC50 does the source give for `CC1(C)Cc2c(sc(NC(=S)NC(=O)c3ccc(F)cc3)c2C(=O)O)CO1` here?
A: Its EC50 is 31 nM (active).
